Screening data deposited in PubChem by The Scripps Research Institute Molecular Screening Center.
TEAD-YAP inh = TEAD-YAP interaction inhibition; HEK-TIYL cells, TEAD-Gal4/YAP UAS-luciferase luminescence; inhibition, % at 9.12 µM; 1.4% of 640,000 active; in the data active means inhibition above about 32%;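 further: 0% = median of test compound wells and 100% = reference inhibitor wells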
MITF primary = inhibitors of human MITF; O75030; AlphaScreen MITF homodimerization, bead proximity signal; inhibition, % at 2.6 µM; 0.91% of 650,000 active; AID 1259374; in the data active means inhibition above about 50%;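 further: 0% = vehicle wells with protein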
GPR151 ag = human GPR151 activation | Q8TDV0 | PathHunter beta-arrestin GPR151 cells, luminescence | activation, % at 11.2 µM | 1% of 650,000 active | AID 1508602; in the data active means activation above about 4.9%;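 further: 0% = median of compound wells and 100% = cells with positive control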
FBW7 activator = human FBW7 E3 ligase activation, primary screen | Q969H0 | AlphaScreen FBW7–phospho-cyclin E peptide binding, activator screen | normalized activity (activation), % at 26.1 µM | 0.13% of 650,000 active; in the data active means normalized activity above about 1.9%;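 further: purified mutant Fbw7 with reduced substrate affinity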
Target sequence (Q969H0 whole entry, looked up): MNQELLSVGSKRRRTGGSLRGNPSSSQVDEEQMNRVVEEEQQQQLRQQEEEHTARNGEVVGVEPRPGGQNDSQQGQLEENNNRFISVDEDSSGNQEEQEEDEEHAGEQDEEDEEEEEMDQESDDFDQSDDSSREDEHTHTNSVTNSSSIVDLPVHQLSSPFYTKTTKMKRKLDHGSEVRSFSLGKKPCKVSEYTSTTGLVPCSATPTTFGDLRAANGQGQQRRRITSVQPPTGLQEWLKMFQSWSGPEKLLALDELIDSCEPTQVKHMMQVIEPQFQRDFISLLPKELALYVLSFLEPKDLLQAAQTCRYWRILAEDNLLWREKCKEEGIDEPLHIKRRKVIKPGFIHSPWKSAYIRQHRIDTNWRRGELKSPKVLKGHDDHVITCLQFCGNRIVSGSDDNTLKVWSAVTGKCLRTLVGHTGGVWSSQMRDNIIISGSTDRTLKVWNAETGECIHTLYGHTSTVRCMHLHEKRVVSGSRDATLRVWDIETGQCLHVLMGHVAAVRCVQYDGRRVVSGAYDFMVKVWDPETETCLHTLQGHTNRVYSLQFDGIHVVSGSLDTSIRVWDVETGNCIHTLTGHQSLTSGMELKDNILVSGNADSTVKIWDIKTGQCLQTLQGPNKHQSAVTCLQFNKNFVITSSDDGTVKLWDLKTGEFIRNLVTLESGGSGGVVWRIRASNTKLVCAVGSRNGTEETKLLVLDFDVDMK
GPR151 confirm = human GPR151 activation, confirmation screen; GPR151 PathHunter beta-arrestin cells, luminescence, 90 min; % of EA-reagent control over plate median; shares compounds with GPR151 ag; 6,700 tested, under 10 active; activation, % at 11.2 µM; AID 1508609;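 active means mean percent activation across replicates above the confirmation screen cutoff of 4.91%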
GPR119 counter = GPR119 activation, counter-screen for GPR151 activators. 0.3% of 6,700 active. shares compounds with GPR151 ag. GPR119 PathHunter beta-arrestin cells, luminescence, 90 min; 0 = compound-well median, 100 = enzyme-acceptor control. AID 1508611. activation, % at 11.2 µM;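 active means mean percent activation in the counterscreen above 29.09%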;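 further: counterscreen on off-target GPR119 to flag nonselective hits from the GPR151 activator screen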
Active calls of the source: *; ! = not confirmed by another sample. This is a sample that favours compounds with a hit; in the whole collection about 3.5% have one here.

What do the screens show for `O=C(Oc1cccc(N2C(=O)c3ccccc3C2=O)c1)c1ccc(-c2ccccc2)cc1`?
TEAD-YAP inh: 1; MITF primary: -1; GPR151 ag: 0; FBW7 activator: 0

How did Cc1cc(C)n2nc(SCC(=O)Nc3ccccc3C(C)(C)C)nc2n1 do in these assays?
TEAD-YAP inh: -10; MITF primary: 13; GPR151 ag: -1; FBW7 activator: 0

What do the screens show for `COc1cccc(C(=O)N[C@H]2C[C@H]3C(=O)N[C@@H](CCCCN)C(=O)N3C2)c1`?
TEAD-YAP inh: 2; MITF primary: 11; GPR151 ag: 5.8*; FBW7 activator: 0; GPR151 confirm: 0; GPR119 counter: 11

Results for CCc1cccc(CC)c1NC(=O)CN1C(=O)NC2(CCCCC2C)C1=O (stereo not drawn) ?
TEAD-YAP inh: 0; MITF primary: -5; GPR151 ag: 6.2*; FBW7 activator: 0; GPR151 confirm: 1; GPR119 counter: 0

What do the screens show for `CC(=O)Oc1ccc(Nc2cccc(Cl)c2C#N)cc1`?
TEAD-YAP inh: -8; MITF primary: 6; GPR151 ag: 0; FBW7 activator: 0

What do the screens show for `COc1cc(OC)c(S(=O)(=O)N2CCCc3ccccc32)cc1NC(C)=O`?
TEAD-YAP inh: -3; MITF primary: 11; GPR151 ag: 6.1*; FBW7 activator: 0; GPR151 confirm: 0; GPR119 counter: 2

What do the screens show for `O=C1CC(c2cccc(Cl)c2)Cc2nc(N3CCOCC3)ncc21` (stereo not drawn)?
TEAD-YAP inh: 0; MITF primary: -4; GPR151 ag: 0; FBW7 activator: 0

What do the screens show for `Cc1cccc(OCC(=O)Nc2nnc(S(=O)(=O)N3CCc4ccccc43)s2)c1`?
TEAD-YAP inh: -2; MITF primary: -4; GPR151 ag: 6.1*; FBW7 activator: 0; GPR151 confirm: 0; GPR119 counter: -6

What do the screens show for `FC(F)(F)c1cccc(CNc2ccnc(NCCN3CCOCC3)n2)c1`?
TEAD-YAP inh: 24; MITF primary: 6; GPR151 ag: 2; FBW7 activator: 0

Results for CCOC(=O)c1sc2ncn(CC(=O)NCc3ccccc3OC)c(=O)c2c1C ?
TEAD-YAP inh: 9; MITF primary: 13; GPR151 ag: -1; FBW7 activator: 0

What do the screens show for `CC(=O)c1cccc(-c2cnc3c(NCC4CC4)nccn23)c1`?
TEAD-YAP inh: -61; MITF primary: 7; GPR151 ag: 0; FBW7 activator: -1

Results for Cc1cccc(-c2cc(C(=O)Nc3ccc(F)c([N+](=O)[O-])c3)c3ccccc3n2)c1 ?
TEAD-YAP inh: -7; MITF primary: -7; GPR151 ag: 5.7*; FBW7 activator: 0; GPR151 confirm: 1; GPR119 counter: 18

Results for O=C(c1ccccc1)N1CCN(c2nc3ccccc3s2)CC1 ?
TEAD-YAP inh: -20; MITF primary: 2; GPR151 ag: 0; FBW7 activator: 0

What do the screens show for `CN(Cc1cn(-c2ccccc2)nc1-c1ccc(Cl)cc1)C(=O)CCC(=O)O`?
TEAD-YAP inh: -10; MITF primary: 18; GPR151 ag: 5.6*; FBW7 activator: 1; GPR151 confirm: -1; GPR119 counter: -6

How did CCOC(=O)N1CCN(C(=S)Nc2ccc(C)cc2)CC1 do in these assays?
TEAD-YAP inh: -7; MITF primary: -2; GPR151 ag: 6.0*!; FBW7 activator: 1; GPR151 confirm: 2; GPR119 counter: 11

How did CCOC(=O)c1cccc(Nc2nc(-c3ccccc3Cl)nc3ccccc23)c1 do in these assays?
TEAD-YAP inh: 11; MITF primary: 2; GPR151 ag: 0; FBW7 activator: 0

Results for CCN(CC)N=Nc1ccc(S(=O)(=O)NC2=NCCS2)cc1 ?
TEAD-YAP inh: -4; MITF primary: -8; GPR151 ag: 1; FBW7 activator: 0

How did CN(C)CCCOc1nn(Cc2ccccc2)c2ccccc12 do in these assays?
TEAD-YAP inh: -10; MITF primary: 0; GPR151 ag: 6.2*!; FBW7 activator: 0; GPR151 confirm: 1; GPR119 counter: -5

What do the screens show for `COc1cc(OC)cc(C(=O)NNC(=S)NCc2ccco2)c1`?
TEAD-YAP inh: -2; MITF primary: 6; GPR151 ag: 7.2*; FBW7 activator: 0; GPR151 confirm: -1; GPR119 counter: -13

Results for Cc1cc(/C=N/NC(=O)CSc2ncccn2)c(C)n1-c1ccccc1Cl ?
TEAD-YAP inh: -11; MITF primary: 6; GPR151 ag: 0; FBW7 activator: 0

Results for CCCCCN(C(=O)NC(=O)NCC(O)c1ccc([N+](=O)[O-])cc1)S(C)(=O)=O (stereo not drawn) ?
TEAD-YAP inh: 2; MITF primary: -5; GPR151 ag: 1; FBW7 activator: 0

How did Cc1ccc(OCCCCn2cnc3ccccc3c2=O)cc1 do in these assays?
TEAD-YAP inh: 2; MITF primary: 10; GPR151 ag: 5.5*; FBW7 activator: 0; GPR151 confirm: 0; GPR119 counter: -4

What do the screens show for `CC1(c2ccccc2)CC(C)(C)N(C(=O)CNC2=NCCC2=S)c2ccccc21` (stereo not drawn)?
TEAD-YAP inh: -8; MITF primary: 7; GPR151 ag: 0; FBW7 activator: 0

How did Cc1sc2nc(C3CC3)n(C3CCN(C(=O)c4ccccn4)CC3)c(=O)c2c1C do in these assays?
TEAD-YAP inh: -31; MITF primary: -13; GPR151 ag: 6.5*; FBW7 activator: 0; GPR151 confirm: 1; GPR119 counter: 3

What do the screens show for `O=C(CSc1ccc(F)cc1)Nc1cc(Cl)ccc1O`?
TEAD-YAP inh: 10; MITF primary: 13; GPR151 ag: 6.4*; FBW7 activator: 0; GPR151 confirm: 0; GPR119 counter: 0

What do the screens show for `O=C(COc1ccccc1C(=O)Nc1ccccc1)Nc1ccc2c(c1)OCO2`?
TEAD-YAP inh: 1; MITF primary: -1; GPR151 ag: 7.9*; FBW7 activator: 0; GPR151 confirm: 0; GPR119 counter: -2

Results for Cc1ccc(Nc2nc(N3CCOCC3)nc3c2cnn3C)c(C)c1 ?
TEAD-YAP inh: -2; MITF primary: 2; GPR151 ag: 5.4*; FBW7 activator: 0; GPR151 confirm: 0; GPR119 counter: 4

How did COc1ccc(O)c(CN[C@H]2C[C@@H](C(=O)NC(C)C)N(Cc3ccc4ccccc4c3)C2)c1 do in these assays?
TEAD-YAP inh: -1; MITF primary: -4; GPR151 ag: 0; FBW7 activator: 0

What do the screens show for `O=C(N/C(=C\c1ccc(Br)cc1)C(=O)N1CC2CC(C1)c1cccc(=O)n1C2)c1cncc(Br)c1` (stereo not drawn)?
TEAD-YAP inh: 3; MITF primary: 16; GPR151 ag: -2; FBW7 activator: 0

How did COc1cccc(C(=O)NNC(=O)c2cccc(Cl)c2)c1 do in these assays?
TEAD-YAP inh: -28; MITF primary: -2; GPR151 ag: -2; FBW7 activator: 0
